For nine molecules, inhibition results are on record in ChEMBL document CHEMBL1961873, “Compounds: GSK PKIS; Assays: Nanosyn kinase panel” (2012).

Experiment [1] addresses T1, Serine/threonine-protein kinase Nek9 (Homo sapiens) (UniProt Q8TD19).
T1 sequence (whole entry): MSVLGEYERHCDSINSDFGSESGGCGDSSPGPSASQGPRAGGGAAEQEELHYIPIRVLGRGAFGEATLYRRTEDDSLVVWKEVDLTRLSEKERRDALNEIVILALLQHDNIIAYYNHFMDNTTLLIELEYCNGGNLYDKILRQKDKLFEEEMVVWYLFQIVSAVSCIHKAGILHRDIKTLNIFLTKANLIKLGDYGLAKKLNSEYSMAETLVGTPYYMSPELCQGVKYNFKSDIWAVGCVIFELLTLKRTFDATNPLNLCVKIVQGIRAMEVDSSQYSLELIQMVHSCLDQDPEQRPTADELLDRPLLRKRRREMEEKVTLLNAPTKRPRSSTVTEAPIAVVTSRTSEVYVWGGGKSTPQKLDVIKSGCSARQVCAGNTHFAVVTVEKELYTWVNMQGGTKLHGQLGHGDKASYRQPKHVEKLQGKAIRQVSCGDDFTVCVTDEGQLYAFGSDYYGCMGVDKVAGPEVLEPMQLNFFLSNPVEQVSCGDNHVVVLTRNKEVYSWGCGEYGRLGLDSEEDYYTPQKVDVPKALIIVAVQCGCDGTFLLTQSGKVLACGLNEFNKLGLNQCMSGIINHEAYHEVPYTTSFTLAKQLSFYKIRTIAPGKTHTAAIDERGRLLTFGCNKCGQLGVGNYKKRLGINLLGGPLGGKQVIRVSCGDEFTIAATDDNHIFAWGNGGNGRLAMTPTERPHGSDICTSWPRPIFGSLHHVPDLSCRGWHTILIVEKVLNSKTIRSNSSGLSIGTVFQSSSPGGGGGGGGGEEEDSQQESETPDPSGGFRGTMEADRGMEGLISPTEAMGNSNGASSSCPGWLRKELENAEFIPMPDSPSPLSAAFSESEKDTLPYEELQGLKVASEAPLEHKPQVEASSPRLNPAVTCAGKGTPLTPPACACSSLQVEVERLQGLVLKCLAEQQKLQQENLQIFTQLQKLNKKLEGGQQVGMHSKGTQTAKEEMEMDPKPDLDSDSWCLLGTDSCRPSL
The conditions noted are these: at 1 µM.

Experiment [2] addresses Serine/threonine-protein kinase PLK1 (Homo sapiens) (UniProt P53350). To be noted: at 0.1 µM.
Experiment [3] has the same target. The conditions noted are these: at 1 µM.
In experiment [4] the target is T2, Dual specificity protein kinase TTK (Homo sapiens) (UniProt P33981).
T2 sequence (whole entry): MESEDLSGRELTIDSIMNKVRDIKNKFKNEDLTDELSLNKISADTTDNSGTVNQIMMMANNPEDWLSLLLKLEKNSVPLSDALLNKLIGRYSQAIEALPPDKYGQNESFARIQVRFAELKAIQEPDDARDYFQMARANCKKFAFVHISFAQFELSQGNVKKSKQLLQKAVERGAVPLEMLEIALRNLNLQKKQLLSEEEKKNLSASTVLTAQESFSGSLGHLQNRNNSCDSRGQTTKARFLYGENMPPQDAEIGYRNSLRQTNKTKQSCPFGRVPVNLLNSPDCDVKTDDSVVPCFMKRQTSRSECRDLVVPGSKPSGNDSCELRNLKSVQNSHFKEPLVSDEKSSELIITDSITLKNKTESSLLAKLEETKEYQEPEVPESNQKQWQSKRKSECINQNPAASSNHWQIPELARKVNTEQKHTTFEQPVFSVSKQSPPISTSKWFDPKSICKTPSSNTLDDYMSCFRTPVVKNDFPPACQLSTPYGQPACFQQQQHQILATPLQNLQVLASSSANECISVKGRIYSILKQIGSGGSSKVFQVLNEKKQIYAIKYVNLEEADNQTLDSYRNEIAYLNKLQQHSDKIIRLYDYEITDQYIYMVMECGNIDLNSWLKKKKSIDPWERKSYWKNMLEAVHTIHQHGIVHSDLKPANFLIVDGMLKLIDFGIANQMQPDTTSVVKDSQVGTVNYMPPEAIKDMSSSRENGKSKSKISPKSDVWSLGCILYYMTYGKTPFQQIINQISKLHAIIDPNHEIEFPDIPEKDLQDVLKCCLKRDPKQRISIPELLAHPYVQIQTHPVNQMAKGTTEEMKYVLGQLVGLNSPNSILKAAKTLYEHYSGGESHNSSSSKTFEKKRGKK
To be noted: at 0.1 µM.

Experiment [5] relates to T3, Receptor-type tyrosine-protein kinase FLT3 (Homo sapiens), P36888 [D835Y].
T3 sequence (whole entry): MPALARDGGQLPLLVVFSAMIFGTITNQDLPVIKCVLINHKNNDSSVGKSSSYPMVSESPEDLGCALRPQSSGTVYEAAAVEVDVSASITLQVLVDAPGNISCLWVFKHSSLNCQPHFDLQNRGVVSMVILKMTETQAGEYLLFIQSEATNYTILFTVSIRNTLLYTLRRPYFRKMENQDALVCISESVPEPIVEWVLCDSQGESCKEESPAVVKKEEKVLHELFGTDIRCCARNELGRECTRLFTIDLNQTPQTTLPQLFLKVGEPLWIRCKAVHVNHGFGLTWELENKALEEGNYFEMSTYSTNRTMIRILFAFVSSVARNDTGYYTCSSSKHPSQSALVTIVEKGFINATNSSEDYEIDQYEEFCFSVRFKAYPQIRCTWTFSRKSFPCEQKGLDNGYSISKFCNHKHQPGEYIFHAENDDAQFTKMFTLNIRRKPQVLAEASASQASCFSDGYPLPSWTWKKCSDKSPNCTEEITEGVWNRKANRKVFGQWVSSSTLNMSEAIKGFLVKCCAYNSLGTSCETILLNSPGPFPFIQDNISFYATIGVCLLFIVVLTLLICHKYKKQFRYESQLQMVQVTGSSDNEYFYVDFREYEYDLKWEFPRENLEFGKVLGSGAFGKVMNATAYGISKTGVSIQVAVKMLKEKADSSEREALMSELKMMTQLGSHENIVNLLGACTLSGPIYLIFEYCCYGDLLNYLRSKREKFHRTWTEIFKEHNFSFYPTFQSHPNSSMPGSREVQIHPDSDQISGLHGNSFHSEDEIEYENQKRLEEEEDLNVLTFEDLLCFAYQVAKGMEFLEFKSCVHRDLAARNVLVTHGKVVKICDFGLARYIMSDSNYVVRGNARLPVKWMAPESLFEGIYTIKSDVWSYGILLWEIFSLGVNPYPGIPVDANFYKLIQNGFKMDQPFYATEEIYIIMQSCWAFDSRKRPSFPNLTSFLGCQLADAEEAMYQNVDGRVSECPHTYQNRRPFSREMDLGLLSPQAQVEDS
The conditions noted are these: at 1 µM.

Experiment [6] concerns the target Vascular endothelial growth factor receptor 3 (Homo sapiens) (UniProt P35916). The conditions noted are these: at 0.1 µM.
For experiment [7] the target is unchanged. To be noted: at 1 µM.
In experiment [8] the target is Macrophage colony-stimulating factor 1 receptor (Homo sapiens) (UniProt P07333). The conditions noted are these: at 0.1 µM.
Chain of Macrophage colony-stimulating factor 1 receptor (Homo sapiens) (P07333 whole entry): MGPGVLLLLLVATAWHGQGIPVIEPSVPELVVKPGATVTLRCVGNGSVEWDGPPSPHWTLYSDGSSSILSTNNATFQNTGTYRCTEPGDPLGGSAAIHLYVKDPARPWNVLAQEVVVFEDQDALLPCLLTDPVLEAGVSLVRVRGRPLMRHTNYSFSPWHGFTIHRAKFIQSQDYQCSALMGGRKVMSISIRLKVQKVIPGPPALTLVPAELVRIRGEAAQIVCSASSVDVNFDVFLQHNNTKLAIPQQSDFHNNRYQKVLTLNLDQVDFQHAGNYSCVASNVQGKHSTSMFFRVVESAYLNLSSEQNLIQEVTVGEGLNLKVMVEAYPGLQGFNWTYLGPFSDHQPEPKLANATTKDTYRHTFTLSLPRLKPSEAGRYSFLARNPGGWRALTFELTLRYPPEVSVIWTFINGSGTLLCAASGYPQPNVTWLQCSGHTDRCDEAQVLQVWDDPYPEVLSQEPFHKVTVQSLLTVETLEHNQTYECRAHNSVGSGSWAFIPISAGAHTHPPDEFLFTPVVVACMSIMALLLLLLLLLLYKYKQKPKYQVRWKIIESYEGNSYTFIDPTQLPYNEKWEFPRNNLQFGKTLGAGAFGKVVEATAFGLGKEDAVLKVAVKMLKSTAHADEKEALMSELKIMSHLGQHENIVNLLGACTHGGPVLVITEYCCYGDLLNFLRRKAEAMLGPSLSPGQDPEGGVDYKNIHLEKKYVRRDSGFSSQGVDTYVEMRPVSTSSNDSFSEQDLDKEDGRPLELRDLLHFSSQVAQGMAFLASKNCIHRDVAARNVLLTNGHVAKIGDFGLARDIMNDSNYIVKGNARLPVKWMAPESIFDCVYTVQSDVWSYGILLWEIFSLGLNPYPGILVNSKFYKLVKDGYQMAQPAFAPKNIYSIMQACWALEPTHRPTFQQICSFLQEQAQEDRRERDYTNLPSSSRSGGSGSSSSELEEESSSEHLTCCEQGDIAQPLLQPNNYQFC
For experiment [9] the target is unchanged. The conditions noted are these: at 1 µM.
The target of experiment [10] is Tyrosine-protein kinase Fyn (Homo sapiens) (UniProt P06241). To be noted: at 0.1 µM.
Chain of Tyrosine-protein kinase Fyn (Homo sapiens) (P06241 2-537 limits assumed): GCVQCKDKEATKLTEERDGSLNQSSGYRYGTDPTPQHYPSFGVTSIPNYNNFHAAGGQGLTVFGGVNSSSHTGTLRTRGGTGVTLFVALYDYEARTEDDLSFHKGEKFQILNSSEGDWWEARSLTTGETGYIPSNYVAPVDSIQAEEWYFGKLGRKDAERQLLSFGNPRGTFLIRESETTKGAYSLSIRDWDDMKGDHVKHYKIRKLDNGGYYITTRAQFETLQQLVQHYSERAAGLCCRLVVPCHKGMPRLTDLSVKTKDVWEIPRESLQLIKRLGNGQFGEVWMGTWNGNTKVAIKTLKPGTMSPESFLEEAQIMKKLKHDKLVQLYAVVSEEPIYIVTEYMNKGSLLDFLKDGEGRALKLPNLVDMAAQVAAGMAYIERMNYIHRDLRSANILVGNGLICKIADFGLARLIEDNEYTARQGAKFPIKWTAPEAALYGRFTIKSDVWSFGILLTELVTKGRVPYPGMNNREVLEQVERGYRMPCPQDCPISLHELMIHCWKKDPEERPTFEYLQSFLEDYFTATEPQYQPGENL

Chain of Vascular endothelial growth factor receptor 3 (Homo sapiens) (P35916 whole entry): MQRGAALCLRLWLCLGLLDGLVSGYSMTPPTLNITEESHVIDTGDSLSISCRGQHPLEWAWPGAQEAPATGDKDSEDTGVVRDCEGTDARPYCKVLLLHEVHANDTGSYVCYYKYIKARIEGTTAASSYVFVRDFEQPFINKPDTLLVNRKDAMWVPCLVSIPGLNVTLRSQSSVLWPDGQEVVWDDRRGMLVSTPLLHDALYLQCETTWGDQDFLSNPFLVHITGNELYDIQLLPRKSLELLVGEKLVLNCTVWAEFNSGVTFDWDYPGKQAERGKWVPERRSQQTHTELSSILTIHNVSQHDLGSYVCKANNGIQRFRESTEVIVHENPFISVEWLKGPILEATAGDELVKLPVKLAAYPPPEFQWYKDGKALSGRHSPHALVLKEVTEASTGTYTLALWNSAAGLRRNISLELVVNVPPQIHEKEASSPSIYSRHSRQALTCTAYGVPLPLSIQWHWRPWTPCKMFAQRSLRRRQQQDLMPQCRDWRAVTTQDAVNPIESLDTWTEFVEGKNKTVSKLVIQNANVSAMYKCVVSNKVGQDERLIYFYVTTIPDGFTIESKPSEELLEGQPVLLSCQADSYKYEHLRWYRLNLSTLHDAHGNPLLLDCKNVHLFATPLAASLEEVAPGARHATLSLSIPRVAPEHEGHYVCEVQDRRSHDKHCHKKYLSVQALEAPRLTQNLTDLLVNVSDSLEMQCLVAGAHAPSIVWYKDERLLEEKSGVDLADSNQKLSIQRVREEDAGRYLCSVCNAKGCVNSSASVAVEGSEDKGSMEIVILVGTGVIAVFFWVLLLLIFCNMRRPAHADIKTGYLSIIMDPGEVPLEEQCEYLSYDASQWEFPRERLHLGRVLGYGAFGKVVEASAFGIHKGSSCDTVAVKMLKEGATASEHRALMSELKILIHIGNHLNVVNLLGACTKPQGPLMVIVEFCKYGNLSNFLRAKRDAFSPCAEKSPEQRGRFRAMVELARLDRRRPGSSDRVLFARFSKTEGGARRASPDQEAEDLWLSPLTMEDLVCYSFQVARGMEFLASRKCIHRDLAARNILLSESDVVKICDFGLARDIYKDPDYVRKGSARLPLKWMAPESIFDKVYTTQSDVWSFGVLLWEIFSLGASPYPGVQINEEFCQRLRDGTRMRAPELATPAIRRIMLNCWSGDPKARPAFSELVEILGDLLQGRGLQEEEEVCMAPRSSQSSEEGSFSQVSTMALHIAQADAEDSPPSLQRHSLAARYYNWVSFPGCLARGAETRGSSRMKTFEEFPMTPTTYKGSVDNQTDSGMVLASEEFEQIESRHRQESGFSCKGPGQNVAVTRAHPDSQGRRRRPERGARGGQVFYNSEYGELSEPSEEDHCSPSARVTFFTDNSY
Chain of Serine/threonine-protein kinase PLK1 (Homo sapiens) (P53350 whole entry): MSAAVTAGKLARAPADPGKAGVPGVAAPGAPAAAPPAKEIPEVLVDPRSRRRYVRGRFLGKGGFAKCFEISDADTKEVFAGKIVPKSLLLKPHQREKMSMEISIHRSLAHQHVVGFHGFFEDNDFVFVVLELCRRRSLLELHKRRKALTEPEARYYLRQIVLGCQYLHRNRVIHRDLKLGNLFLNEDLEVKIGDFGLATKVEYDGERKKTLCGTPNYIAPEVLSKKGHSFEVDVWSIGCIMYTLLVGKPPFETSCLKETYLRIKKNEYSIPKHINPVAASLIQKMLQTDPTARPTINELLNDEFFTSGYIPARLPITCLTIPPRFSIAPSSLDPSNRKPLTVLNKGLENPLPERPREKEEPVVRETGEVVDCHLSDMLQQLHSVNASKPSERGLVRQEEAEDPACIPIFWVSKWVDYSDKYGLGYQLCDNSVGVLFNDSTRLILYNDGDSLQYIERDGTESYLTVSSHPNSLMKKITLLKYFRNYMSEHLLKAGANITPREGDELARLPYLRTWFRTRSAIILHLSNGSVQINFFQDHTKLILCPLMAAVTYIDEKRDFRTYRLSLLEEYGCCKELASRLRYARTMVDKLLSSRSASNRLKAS

One may read the inhibition as the drop in the measured response relative to a control, in per cent. With `NS(=O)(=O)c1ccc(N/N=C2\C(=O)Nc3ccc4ncccc4c32)cc1`, the inhibition in experiment [1] was 41%; in experiment [2], 2.36%; in experiment [3], 2.5%; in experiment [4] it was 61.2%; in experiment [5], 80.4%; in [6] it was 43.9%. Also, the inhibition in [7] came to 86%; in [8], 34.8%; in experiment [9] it was 79.3%; in [10] it was 8.75%.
In the case of `FC(F)(F)c1cccc(-c2nn3ncccc3c2-c2ccnc(Nc3ccc4c(c3)OCCO4)n2)c1`, the inhibition in experiment [1] is 1.67%; in experiment [2], 1.26%; in experiment [3], 0.65%; in [4], 6.38%; in [5] it was 3.11%; in experiment [6], 3.34%. The inhibition in experiment [7] stood at 18.5%; in experiment [8], 1.23%; in experiment [9], 7.02%; in experiment [10], 7.47%.
On to `Nc1nc(-c2cccc(Cl)c2)c(-c2ccc3ncccc3n2)s1`, for which the inhibition came to 12.5% in experiment [1]; 3.47% in experiment [2]; 4.49% in experiment [3]; 14% in [4]; 0.82% in experiment [5]; 0.27% in experiment [6]. In addition, the inhibition in [7] was 9.77%; in experiment [8] it was 1.82%; in experiment [9], 2.3%; in experiment [10], 4.49%.
On to `COC(=O)Nc1nc2ccc(S(=O)(=O)c3ccc(NC(=O)Nc4cc(C(F)(F)F)ccc4F)cc3)cc2[nH]1`, for which the inhibition in experiment [1] stood at 7.16%; in experiment [2], 3.83%; in [3] it was 2.15%; in [4], 5.04%; in experiment [5], 7.26%; in experiment [6] it was 0.23%. Moreover, the inhibition in experiment [7] was 0.36%; in [8] it was -1.07%; in [9], 2.06%; in experiment [10], 1.02%.
For `Fc1cccc(COc2ccc(Nc3ncnc4sc(-c5ccco5)cc34)cc2Cl)c1`, the inhibition in experiment [1] amounted to 8.43%; in experiment [2], 6.82%; in [3] it was 4.61%; in experiment [4], 6.94%; in experiment [5] it was 0.69%; in [6], 1.58%. Moreover, the inhibition in experiment [7] turned out to be 3.49%; in [8], 0.84%; in experiment [9] it was 8.62%; in experiment [10], 0.36%.
As for `Nc1ncc(-c2cccc(S(N)(=O)=O)c2)c2scc(-c3ccc(F)c(Cl)c3)c12`, the inhibition in experiment [1] is -0.67%; in [2], 4.55%; in [3], 2.5%; in [4], 5.8%; in experiment [5], -1.46%; in experiment [6], 5.73%. The inhibition in [7] worked out at 12.6%; in experiment [8] it was 6.9%; in [9], 43.7%; in [10], 7.81%.
With `Cc1cccc(Nc2ncc(-c3ccccc3)o2)c1`, the inhibition turned out to be 4.73% in experiment [1]; 2.24% in experiment [2]; 6.33% in experiment [3]; 6.38% in [4]; 18.6% in experiment [5]; 5.49% in [6]. In addition, the inhibition came out at 9.11% in [7], 9.54% in [8], 25.7% in [9] and 3.07% in [10].
Regarding `CC(=O)Nc1cccc(C#Cc2cncnc2Nc2ccc(OCc3cccc(F)c3)c(Cl)c2)c1`, the inhibition was 2.42% in [1]; 2.3% in [2]; 2.89% in experiment [3]; 3.58% in experiment [4]; -2.98% in experiment [5]; 2.87% in experiment [6]. In addition, the inhibition in experiment [7] came to 3.83%; in experiment [8] it was 0.82%; in experiment [9], 4.6%; in [10], 0.68%.
`CCN(CC)S(=O)(=O)c1ccc(OC)c(Nc2ncc(-c3ccccc3)o2)c1`: the inhibition in experiment [1] is 1.83%; in [2], 0.06%; in experiment [3], 0.24%; in experiment [4], 2.04%; in experiment [5] it was 69.9%; in [6], 30.9%. The inhibition came to 85.5% in experiment [7], 42.4% in [8], 84.8% in experiment [9] and 6.94% in experiment [10].
